Assay results as given in PubChem BioAssay AID651558 (National Center for Advancing Translational Sciences (NCATS), 2012).
Screen size: about 1,200 compounds; about 480 (40%) were called active. Inconclusive results (about 29%) are left out. The call rests on the fitted dose curve; in most records, active means well fitted inhibition curve with a large enough effect; inconclusive means small, poorly fitted or top-dose-only effect; inactive means no such curve, though single readings can be large or run the other way. Some of the results follow.

Assay: qHTS Assay to Find Inhibitors of Chronic Active B-Cell Receptor Signaling: Hit Validation in Primary Screen; further: nearly all actives have a fitted effect of over 75% in size
Conditions: ABC-DLBCL IkB-luc/CBR ratio luminescence, 4 h; series mostly up to 46.1 µM; activity change, negative = inhibition: at the top concentration
How it was run: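 Concentration series (3 nM to 46 uM) tested on TMD8 cells induced with doxycycline for 4 h. Filter-corrected green (IkBa fusion) over red (unfused) luciferase signal; Data were normalised to 10 uM MG-132 and untreated cell wells.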
On the % scale 0 is the no-effect control and ±100 the full control effect; potency means the concentration at half of the fitted maximal effect.

Activity change, negative = inhibition, inactive:
COc1cc(NC(=S)NC(=O)c2ccccc2F)ccc1NC(=O)c1ccco1 41.4%
Oc1ccccc1-n1c(-c2ccccc2)ccc1-c1ccccc1 -13.2%
CCn1c(O)c(N=NC(=S)NCC2CCCO2)c2ccccc21 (stereo unspecified) 73.4%
COc1ccccc1NS(=O)(=O)c1cccc(C(=O)N/N=C/c2cn(-c3ccccc3)nc2-c2ccccc2)c1 37.2%
O=Cc1ccc(O)c2ncccc12 -2.92%
O=C(NN=C1CCCC1)c1n[nH]c2c1CCC2 -10.7%
Cc1ccccc1C1=NC(C(F)(F)F)(C(F)(F)F)c2c(n(C)c(=O)n(C)c2=O)N1 -19.6%
C=CCNC(=S)NN=C1CCCCCCC1 -10.4%
CCCCNC(=S)N=Nc1c(O)[nH]c2ccccc12 29.1%
S=C(NCCN1CCOCC1)N/N=C/c1cccs1 -5.86%
CC1=NN(C(N)=S)C(=O)C1N=Nc1ccccc1 (stereo unspecified) 3.07%
CC1CCC(n2c(=S)[nH]c3ccccc3c2=O)CC1 (stereo unspecified) -10.4%
CCc1cc2c(SCC(=O)NC3CC3)ncnc2s1 -21.8%
Cc1ccccc1-c1nc2c3ccccc3nc(=S)n2[nH]1 -3.4%
N#CC(C(=S)Nc1ccccc1)c1nc2ccccc2[nH]1 (stereo unspecified) 21.6%
CC(C)Sc1ccccc1C(=O)Nc1ccc2c(c1)n(C)c(=O)n2C 113%
CCOC(=O)N1CCC(NC(=O)CS(=O)(=O)Cc2nc(-c3ccccc3C)oc2C)CC1 -13.5%
Cc1cnn(CCC(=O)NNC(=S)NCC(C)C)c1 -5.82%
CCOC(=O)C(NC(=O)N(C)C)(Nc1sc(C)c(CC)c1C#N)C(F)(F)F (stereo unspecified) -16.9%

Potency, active:
CCN1C(=O)c2cccc3c(NC(=O)c4ccc(OC)c(OC)c4)ccc1c23 10.3 µM
COc1ccc(C(=O)Nc2ccc(-n3nncc3-c3ccc(OC)c(OC)c3)cc2)cc1 2.06 µM
Cc1onc(-c2ccccc2)c1C(=O)Nc1cc(C(F)(F)F)ccc1N1CCOCC1 20.6 µM
CC(C)c1ccc(/C=N/NC(=O)c2ccccc2Cl)cc1 20.6 µM
COc1ccc(CNc2nc(NCc3ccc(OC)cc3)c3ncn(C4CCCC4)c3n2)cc1 2.31 µM
CCOc1ccc2[nH]c(C(=O)N/N=C/c3ccc(OC)cc3)cc2c1 2.91 µM
CCN(CC)c1ccc(NC(=O)c2cc(OC)cc(OC)c2)c(C)c1 6.51 µM
CCN(CC)c1ccc(/C=N/N=C(N)N)c(O)c1 10.3 µM
N#CC1=C(N)OC2=C(CCc3ccccc32)C1c1ccccc1 (stereo unspecified) 2.59 µM
CCOc1ccccc1C1C2=C(COC2=O)Nc2cc3c(cc21)OCO3 (stereo unspecified) 1.3 µM
Cc1noc(C)c1COc1cccc(C(=O)OCC(=O)N2CC(=O)Nc3ccccc32)c1 20.6 µM
COc1cc2c(cc1OC)C(C)N(C(=O)c1cc(C)on1)CC2 (stereo unspecified) 5.8 µM
CCOc1ccc(S(=O)(=O)NCc2ccccn2)cc1NC(=O)c1ccccc1F 8.2 µM
COc1cc(-c2c(-c3cc(OC)c(OC)c(OC)c3)noc2C)ccc1F 1.3 µM
CCOc1ccccc1NC(=O)Cn1nnc(C(=O)NCc2cccs2)c1N 2.59 µM
COc1ccc(OC)c(Nc2c3c(nc4ccccc24)CCC3)c1 14.6 µM
CCN(CC)c1ccc2c(cc1=O)[C@@H](NC)CCc1cc(OC)c(OC)c(OC)c1-2 5.8 µM
COc1cccc(N2CCN(C(=O)c3ccc(CS(=O)c4ccc(C)cc4)o3)CC2)c1 (stereo unspecified) 6.51 µM
CC1=Nc2cc(C(=O)NCc3ccco3)ccc2Sc2ccc(C)cc21 1.84 µM
O=S(=O)(Nc1cccc2ncccc12)c1cccs1 5.8 µM
CCc1ccc(S(=O)(=O)Nc2ccc(-c3ccc4nnc(C)n4n3)cc2)s1 14.6 µM
O=C(Oc1ccc(F)cc1C(=O)/C=C/c1cccs1)c1cccc([N+](=O)[O-])c1 1.46 µM
CCOc1ccc2nc(NC(=O)c3ccccn3)sc2c1 14.6 µM
CCc1ccc(CNC(=O)Cc2ccc(NC(=O)C3=C(C)OCCS3)cc2)cc1 2.06 µM
O=C(N/N=C/c1ccc(O)cc1)c1[nH]c2ccc(Br)cc2c1-c1ccccc1 1.3 µM
CCCNc1nc(-c2ccccc2)c(C(=O)OCC)cc1C#N 18.4 µM
Cc1ccc(CCC(=O)Nc2ncc(Cc3cc(Cl)ccc3Cl)s2)o1 1.3 µM
COc1ccc(C2=NOC(C(=O)NCc3ccc(F)cc3)C2)cc1 (stereo unspecified) 18.4 µM
COc1ccccc1CNS(=O)(=O)c1ccc(-c2cnc(C3CC3)o2)cc1 16.4 µM
CCOc1ccccc1C(=O)N1CCN(c2cccc(Cl)c2)CC1 0.517 µM
COc1ccc(COC(=O)c2cc([N+](=O)[O-])ccc2N2CCOCC2)cc1F 0.092 µM
Cc1cccc(-n2c3nc(=O)[nH]c(=O)c-3cc3cc([N+](=O)[O-])ccc32)c1 7.31 µM
